# Experimental data taken from the supplement of paper PMC4466140.
# B1: unnamed (peptide)
# chain: NNFYRPLLRSVLVLL
# Assays:
# Test in all cases: SPOT peptide array binding signal intensity (averaged, normalized) (arbitrary units (background-subtracted, floor 0; scale differs between SH3 domains)); higher = stronger binding of the SH3 domain to the peptide
# [1] = target: AgAbp1
# In short: (§1)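 GST-fused SH3 domains, from four yeast species, were produced in E. coli BL21(DE3) and captured on glutathione Sepharose. Membranes of cellulose carrying synthetic 15-mer peptides, in which cysteines had been replaced by serines, were exposed to each domain at 10 μg/ml overnight at 4°C in TBS-based blocking buffer. After anti-GST antibody, an HRP anti-mouse secondary and luminol, spots were imaged and quantified using Genespotter. Binding signal is normalized and background-subtracted spot intensity, averaged over replicates, in arbitrary units that differ between domains.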
# [2] = target: AgBbc1
# In short: as §1
# [3] = target: AgBem1-D1
# In short: as §1
# [4] = target: AgBzz1-D1
# In short: as §1
# [5] = target: AgBzz1-D2
# In short: as §1
# [6] = target: AgCyk3
# In short: as §1
# [7] = target: AgFus1
# In short: as §1
# [8] = target: AgHof1
# In short: as §1
# [9] = target: AgHse1
# In short: as §1
# [10] = target: AgLsb1
# In short: as §1
# [11] = target: AgLsb4
# In short: as §1
# [12] = target: AgMyo5
# In short: as §1
# [13] = target: AgNbp2
# In short: as §1
# [14] = target: AgRvs167
# In short: as §1
# [15] = target: AgSho1
# In short: as §1
# [16] = target: AgSla1-D1-D2
# In short: as §1
# [17] = target: AgSla1-D3
# In short: as §1
# [18] = target: CaAbp1-D1
# In short: as §1
# [19] = target: CaAbp1-D2
# In short: as §1
# [20] = target: CaBbc1
# In short: as §1
# [21] = target: CaBem1-D1
# In short: as §1
# [22] = target: CaBzz1-D1
# In short: as §1
# [23] = target: CaBzz1-D2
# In short: as §1
# [24] = target: CaCyk3
# In short: as §1
# [25] = target: CaFus1
# In short: as §1
# [26] = target: CaHof1
# In short: as §1
# [27] = target: CaHse1
# In short: as §1
# [28] = target: CaLsb1
# In short: as §1
# [29] = target: CaLsb4
# In short: as §1
# [30] = target: CaMyo5
# In short: as §1
# [31] = target: CaNbp2
# In short: as §1
# [32] = target: CaRvs167
# In short: as §1
# [33] = target: CaRvs167-3
# In short: as §1
# [34] = target: CaSho1
# In short: as §1
# [35] = target: CaSla1-D1-D2
# In short: as §1
# [36] = target: CaSla1-D3
# In short: as §1
# [37] = target: ScAbp1
# In short: as §1
# [38] = target: ScBbc1
# In short: as §1
# [39] = target: ScBem1-D1
# In short: as §1
# [40] = target: ScBzz1-D1
# In short: as §1
# [41] = target: ScBzz1-D2
# In short: as §1
# [42] = target: ScCyk3
# In short: as §1
# [43] = target: ScFus1
# In short: as §1
# [44] = target: ScHof1
# In short: as §1
# [45] = target: ScHse1
# In short: as §1
# [46] = target: ScLsb1
# In short: as §1
# [47] = target: ScLsb2
# In short: as §1
# [48] = target: ScLsb3
# In short: as §1
# [49] = target: ScLsb4
# In short: as §1
# [50] = target: ScMyo3
# In short: as §1
# [51] = target: ScMyo5
# In short: as §1
# [52] = target: ScNbp2
# In short: as §1
# [53] = target: ScPex13
# In short: as §1
# [54] = target: ScRvs167
# In short: as §1
# [55] = target: ScSho1
# In short: as §1
# [56] = target: ScSla1-D1-D2
# In short: as §1
# [57] = target: ScSla1-D3
# In short: as §1
# [58] = target: SpAbp1-D1
# In short: as §1
# [59] = target: SpBbc1
# In short: as §1
# [60] = target: SpBzz1-D1
# In short: as §1
# [61] = target: SpBzz1-D2
# In short: as §1
# [62] = target: SpCyk3
# In short: as §1
# [63] = target: SpHof1
# In short: as §1
# [64] = target: SpHof1-2
# In short: as §1
# [65] = target: SpHof1-3
# In short: as §1
# [66] = target: SpHse1
# In short: as §1
# [67] = target: SpLsb1
# In short: as §1
# [68] = target: SpLsb4
# In short: as §1
# [69] = target: SpMyo1
# In short: as §1
# [70] = target: SpNbp2
# In short: as §1
# [71] = target: SpPex13
# In short: as §1
# [72] = target: SpRvs167
# In short: as §1
# [73] = target: SpSla1-D1-D2
# In short: as §1
# [74] = target: SpSla1-D3
# In short: as §1
binder,measurement,setting,value
B1,SPOT peptide array binding signal intensity,[1],≤ 0
same,SPOT peptide array binding signal intensity,[2],≤ 0
same,SPOT peptide array binding signal intensity,[3],8
same,SPOT peptide array binding signal intensity,[4],13
same,SPOT peptide array binding signal intensity,[5],18
same,SPOT peptide array binding signal intensity,[6],≤ 0
same,SPOT peptide array binding signal intensity,[7],246
same,SPOT peptide array binding signal intensity,[8],≤ 0
same,SPOT peptide array binding signal intensity,[9],722
same,SPOT peptide array binding signal intensity,[10],0.5
same,SPOT peptide array binding signal intensity,[11],10.5
same,SPOT peptide array binding signal intensity,[12],≤ 0
same,SPOT peptide array binding signal intensity,[13],6.5
same,SPOT peptide array binding signal intensity,[14],1
same,SPOT peptide array binding signal intensity,[15],14.5
same,SPOT peptide array binding signal intensity,[16],1
same,SPOT peptide array binding signal intensity,[17],2
same,SPOT peptide array binding signal intensity,[18],≤ 0
same,SPOT peptide array binding signal intensity,[19],≤ 0
same,SPOT peptide array binding signal intensity,[20],≤ 0
same,SPOT peptide array binding signal intensity,[21],≤ 0
same,SPOT peptide array binding signal intensity,[22],≤ 0
same,SPOT peptide array binding signal intensity,[23],1
same,SPOT peptide array binding signal intensity,[24],≤ 0
same,SPOT peptide array binding signal intensity,[25],2730
same,SPOT peptide array binding signal intensity,[26],0.75
same,SPOT peptide array binding signal intensity,[27],21.8
same,SPOT peptide array binding signal intensity,[28],≤ 0
same,SPOT peptide array binding signal intensity,[29],≤ 0
same,SPOT peptide array binding signal intensity,[30],≤ 0
same,SPOT peptide array binding signal intensity,[31],72.5
same,SPOT peptide array binding signal intensity,[32],3
same,SPOT peptide array binding signal intensity,[33],1
same,SPOT peptide array binding signal intensity,[34],80
same,SPOT peptide array binding signal intensity,[35],≤ 0
same,SPOT peptide array binding signal intensity,[36],≤ 0
same,SPOT peptide array binding signal intensity,[37],≤ 0
same,SPOT peptide array binding signal intensity,[38],0.75
same,SPOT peptide array binding signal intensity,[39],4
same,SPOT peptide array binding signal intensity,[40],19
same,SPOT peptide array binding signal intensity,[41],6
same,SPOT peptide array binding signal intensity,[42],57.5
same,SPOT peptide array binding signal intensity,[43],238
same,SPOT peptide array binding signal intensity,[44],1
same,SPOT peptide array binding signal intensity,[45],1040
same,SPOT peptide array binding signal intensity,[46],0.5
same,SPOT peptide array binding signal intensity,[47],1
same,SPOT peptide array binding signal intensity,[48],0.5
same,SPOT peptide array binding signal intensity,[49],≤ 0
same,SPOT peptide array binding signal intensity,[50],≤ 0
same,SPOT peptide array binding signal intensity,[51],≤ 0
same,SPOT peptide array binding signal intensity,[52],13
same,SPOT peptide array binding signal intensity,[53],0.25
same,SPOT peptide array binding signal intensity,[54],2.33
same,SPOT peptide array binding signal intensity,[55],350
same,SPOT peptide array binding signal intensity,[56],≤ 0
same,SPOT peptide array binding signal intensity,[57],0.5
same,SPOT peptide array binding signal intensity,[58],≤ 0
same,SPOT peptide array binding signal intensity,[59],≤ 0
same,SPOT peptide array binding signal intensity,[60],8
same,SPOT peptide array binding signal intensity,[61],0.5
same,SPOT peptide array binding signal intensity,[62],6.5
same,SPOT peptide array binding signal intensity,[63],3
same,SPOT peptide array binding signal intensity,[64],4
same,SPOT peptide array binding signal intensity,[65],366
same,SPOT peptide array binding signal intensity,[66],1050
same,SPOT peptide array binding signal intensity,[67],≤ 0
same,SPOT peptide array binding signal intensity,[68],≤ 0
same,SPOT peptide array binding signal intensity,[69],≤ 0
same,SPOT peptide array binding signal intensity,[70],0.5
same,SPOT peptide array binding signal intensity,[71],5.5
same,SPOT peptide array binding signal intensity,[72],0.667
same,SPOT peptide array binding signal intensity,[73],4
same,SPOT peptide array binding signal intensity,[74],≤ 0
